In PubChem BioAssay AID1159580 (chemical genetic matrix, 2015):
About 2,000 (36%) of roughly 5,500 compounds were called active. Another 18% or so got no clear call; they are omitted. Cut-off read from the data, not from the text of the source: active = normalized growth mostly below about 0.91 (no sharp cut-off); inconclusive = no clear call, values can overlap the other calls; inactive = mostly above about 0.92. This is one part of the list.

Assay: chemical genetic growth profiling, strain panel (AID 1159580);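 note: tested at 20 µM; growth read once vehicle control cultures reached saturation at 30 °C; 1 = growth at the plate median or of vehicle wells; lower values mean less growth of the strain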
Settings: S. cerevisiae deletion strains, growth OD

Measured: normalized growth

CC1=NN(c2ccccc2)C(=O)C1
inactive: locus YAL021C, strain ccr4, stronger effect = lower value 0.982 | locus YAL026C, strain drs2, stronger effect = lower value 0.959 | locus YAL030W, strain snc1, stronger effect = lower value 0.998 | locus YBL061C, strain skt5, stronger effect = lower value 0.987 | locus YBR009C, strain hhf1, stronger effect = lower value 0.936 | locus YBR021W, strain FUR4, stronger effect = lower value 0.993 | locus YBR023C, strain chs3, stronger effect = lower value 0.983 | locus YBR171W, strain sec66, stronger effect = lower value 0.994 | locus YBR229C, strain ROT2, stronger effect = lower value 0.978 | locus YBR231C, strain swc5, stronger effect = lower value 0.979 | locus YBR279W, strain paf1, stronger effect = lower value 0.979 | locus YCL011C, strain gbp2, stronger effect = lower value 0.98 | locus YCL016C, strain dcc1, stronger effect = lower value 0.965 | locus YCL029C, strain bik1, stronger effect = lower value 0.982 | locus YCL061C, strain MRC1, stronger effect = lower value 0.985 | locus YCL069W, strain vba3, stronger effect = lower value 0.986 | locus YCR088W, strain abp1, stronger effect = lower value 0.993 | locus YDL005C, strain med2, stronger effect = lower value 0.975 | locus YDL035C, strain GPR1, stronger effect = lower value 0.955 | locus YDL040C, strain nat1, stronger effect = lower value 0.978 | locus YDL074C, strain BRE1, stronger effect = lower value 0.912 | locus YDL101C, strain DUN1, stronger effect = lower value 0.957 | locus YDL134C, strain PPH21, stronger effect = lower value 0.971 | locus YDL185W, strain tfp1, stronger effect = lower value 0.976 | locus YDL192W, strain arf1, stronger effect = lower value 0.918 | locus YDR001C, strain nth1, stronger effect = lower value 0.994 | locus YDR069C, strain doa4, stronger effect = lower value 0.969 | locus YDR101C, strain arx1, stronger effect = lower value 1.01 | locus YDR137W, strain rgp1, stronger effect = lower value 0.899 | locus YDR159W, strain sac3, stronger effect = lower value 0.957 | locus YDR162C, strain NBP2, stronger effect = lower value 0.925 | locus YDR195W, strain ref2 1 | locus YDR297W, strain sur2, stronger effect = lower value 0.983 | locus YDR334W, strain swr1, stronger effect = lower value 0.992 | locus YDR335W, strain msn5, stronger effect = lower value 0.99 | locus YDR388W, stronger effect = lower value 0.958 | locus YDR502C, strain sam2, stronger effect = lower value 0.934 | locus YEL003W, strain gim4, stronger effect = lower value 0.97 | locus YEL037C, strain rad23, stronger effect = lower value 0.994 | locus YEL061C, strain CIN8 (second series), stronger effect = lower value 0.988 | locus YEL061C, strain CIN8, stronger effect = lower value 0.992 | locus YER015W, strain faa2, stronger effect = lower value 0.987 | locus YER016W, strain bim1, stronger effect = lower value 0.99 | locus YER110C, stronger effect = lower value 0.98 | locus YER111C, strain swi4, stronger effect = lower value 0.989 | locus YER155C, strain BEM2 (second series), stronger effect = lower value 0.917 | locus YER155C, strain BEM2, stronger effect = lower value 0.991 | locus YER167W, strain BCK2, stronger effect = lower value 0.952 | locus YFR010W, strain ubp6, stronger effect = lower value 0.983 | locus YGL078C, strain dbp3, stronger effect = lower value 0.98 | locus YGL086W, strain mad1, stronger effect = lower value 0.955 | locus YGL167C, strain pmr1, stronger effect = lower value 0.982 | locus YGL173C, strain kem1, stronger effect = lower value 0.974 | locus YGL227W, strain vid30, stronger effect = lower value 0.995 | locus YGL240W, strain doc1, stronger effect = lower value 0.952 | locus YGL248W, strain PDE1, stronger effect = lower value 0.963 | locus YGL253W, strain hxk2, stronger effect = lower value 0.976 | locus YGR135W, strain pre9, stronger effect = lower value 0.914 | locus YGR252W, strain gcn5, stronger effect = lower value 0.867 | locus YHR013C, strain ard1, stronger effect = lower value 0.881 | locus YHR027C, strain rpn1, stronger effect = lower value 0.985 | locus YHR030C, strain SLT2, stronger effect = lower value 0.987 | locus YHR079C, strain IRE1 (second series), stronger effect = lower value 0.981 | locus YHR094C, strain hxt1, stronger effect = lower value 0.982 | locus YHR129C, strain ARP1, stronger effect = lower value 0.972 | locus YHR142W, strain chs7, stronger effect = lower value 0.972 | locus YHR200W, strain rpn10, stronger effect = lower value 0.975 | locus YIL066C, strain RNR3, stronger effect = lower value 0.929 | locus YIL073C, strain SPO22, stronger effect = lower value 0.898 | locus YIR030C, strain dcg1, stronger effect = lower value 0.978 | locus YJL092W, strain hpr5, stronger effect = lower value 0.985 | locus YJL095W, strain BCK1 (second series), stronger effect = lower value 0.983 | locus YJL095W, strain BCK1, stronger effect = lower value 0.935 | locus YJL115W, strain asf1, stronger effect = lower value 0.983 | locus YJL129C, strain trk1, stronger effect = lower value 0.985 | locus YJL134W, strain LCB3, stronger effect = lower value 0.981 | locus YJL154C, strain vps35, stronger effect = lower value 0.997 | locus YJL164C, strain tpk1, stronger effect = lower value 0.973 | locus YJL166W, strain qcr8, stronger effect = lower value 0.949 | locus YJL168C, strain set2, stronger effect = lower value 0.993 | locus YJL187C, strain SWE1 (second series), stronger effect = lower value 0.986 | locus YJL187C, strain SWE1, stronger effect = lower value 0.983 | locus YJR043C, strain POL32, stronger effect = lower value 0.998
active: locus YDR318W, strain mcm21, stronger effect = lower value 0.904 | locus YDR392W, strain spt3, stronger effect = lower value 0.609 | locus YIL125W, strain kgd1, stronger effect = lower value 0.93
